Results taken from PubChem BioAssay (Tox21).
Records with an inconclusive call do not appear. The source made the active and inactive calls. Unless noted, the call rests on the fitted dose curve; in most records, active means well fitted curve in the direction sought with a large enough effect in the repeat runs; inconclusive means weak or mixed curves; inactive means no such curve, though single readings can be large; an effect the other way counts as inactive or inconclusive.

Key:
[1] = qHTS assay for small molecule agonists of the p53 signaling pathway (AID 651631; calls by dose curve; further: nearly all actives have a fitted effect of over 15% in size)
Outline: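 Stably transfected HCT-116 cells (beta-lactamase behind p53 response elements) get compounds after a 5 h settling period; 16 h later at 37 °C, FRET substrate is loaded and fluorescence read after 2 h.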

[2] = qHTS assay for small molecules that induce genotoxicity in human embryonic kidney cells expressing luciferase-tagged ATAD5 (AID 651632); further: nearly all actives have a fitted effect of over 15% in size
Outline: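 Luminescent reporter readout, HEK293T ATAD5-luc line: 16 hr drug exposure (37C, 5% CO2) followed by Amplite, 30 min RT.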

[3] = qHTS assay for small molecule agonists of the p53 signaling pathway - cell viability (AID 651633; calls by dose curve;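 further: p53RE-bla HCT reporter cells with a stable beta-lactamase p53 reporter; series mostly up to about 83 µM; nearly all actives have a fitted effect of over 30% in size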)
Outline: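 p53RE-bla cells were treated with compound for 16 hours at 37 C. Cytotoxicity was then measured as CellTiter-Glo luminescence after 30 min at room temperature.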

[4] = qHTS assay for small molecules that induce genotoxicity in human embryonic kidney cells expressing luciferase-tagged ATAD5 - cell viability (AID 651634; calls by dose curve; further: nearly all actives have a fitted effect of over 25% in size)
Outline: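 Viability read: CellTiter-Fluor fluorescence, 30 min at 37C. Cells: HEK293T, luciferase-tagged ATAD5. Exposure: 15.5 hr, 37C, 5% CO2, compound or DMSO vehicle.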

[5] = qHTS assay for small molecule disruptors of the mitochondrial membrane potential - cell viability (AID 720634; calls by dose curve;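 further: human HepG2 liver cancer cells; series mostly up to about 83 µM; nearly all actives have a fitted effect of over 20% in size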)
Outline: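 HepG2, 1 hr compound, 37 C. ATP luminescence via CellTiter-Glo, 30 min RT, same well as m-MPI.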

[6] = qHTS assay to test for compound auto fluorescence at 590 nm (red) in HepG2 cells (AID 720674)
Outline: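 Seeding: 2,000 HepG2 cells/well, MEM/10% FBS, overnight 37 C. Dosing: compound vs DMSO. Incubation: 1 hr, 37 C, 5% CO2. Read: fluorescence 540 ex/590 em, Rose Bengal sodium as red reference.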

[7] = qHTS assay to test for compound auto fluorescence at 535 nm (green) in HepG2 cells (AID 720675)
[8] = qHTS assay to test for compound auto fluorescence at 460 nm (blue) in HEK293 cells (AID 720678)
Outline: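 After cell attachment (4-5 hr, 37C), compounds were pinned onto HEK293 monolayers in 10% dialyzed FBS medium. The blue channel (405/460 nm) was read following overnight culture. Equivalency was calculated against triamterene.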

[9] = qHTS assay to test for compound auto fluorescence at 590 nm (red) in HEK293 cells (AID 720679)
Outline: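 Plates of HEK293 cells (10% dialyzed FBS) are treated with 23 nL compound or DMSO vehicle after a 4-5 hr attachment period, incubated overnight at 37C, and read for red fluorescence at 540/590nm.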

[10] = qHTS assay to test for compound auto fluorescence at 535 nm (green) in HEK293 cells (AID 720680)
[11] = qHTS assay to test for compound auto fluorescence at 535 nm (green) in HEK293 cell free culture (AID 720682)
Outline: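 Using fluorescein as calibrant, autofluorescence was quantified at 485/535 nm in cell-free DMEM containing 10% FBS after pintool addition of compound or vehicle.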

[12] = qHTS assay to test for compound auto fluorescence at 590 nm (red) in HEK293 cell free culture (AID 720683)
Outline: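 Cell-free wells of DMEM with 10% FBS received compound, and intrinsic fluorescence was read at excitation/emission 540/590 nm. Values expressed as equivalence to Rose Bengal sodium.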

[13] = qHTS assay to test for compound auto fluorescence at 590 nm (red) in HepG2 cell free culture (AID 720684)
Outline: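 Compounds are added to culture medium (MEM, 10% FBS) lacking cells, then fluorescence is read at excitation 540 nm, emission 590 nm, with Rose Bengal sodium as the equivalency standard.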

[14] = qHTS assay to test for compound auto fluorescence at 460 nm (blue) in HepG2 cell free culture (AID 720685)
Outline: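 Compound (23 nL) or DMSO pinned into cell-free MEM with 10% FBS; blue fluorescence read at 405/460 nm excitation/emission, expressed as auto-fluorescence equivalency to triamterene.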

[15] = qHTS assay to test for compound auto fluorescence at 535 nm (green) in HepG2 cell free culture (AID 720686)
[16] = qHTS assay to test for compound auto fluorescence at 460 nm (blue) in HepG2 cells (AID 720687)
Outline: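 HepG2 cells in MEM with 10% FBS, attached overnight at 37 C, were exposed to compound or DMSO for 1 hr at 37 C, 5% CO2. Blue fluorescence was read at 405/460 nm, with triamterene as reference fluorophore.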

[17] = target: Glucocorticoid receptor (Homo sapiens) (UniProt P04150); assay: qHTS assay to identify small molecule agonists of the glucocorticoid receptor (GR) signaling pathway (AID 720691; active means well fitted activation curve with a large enough effect in the signal ratio in the repeat runs, not every such curve was filed as active; the % refers to the signal ratio)
Glucocorticoid receptor (Homo sapiens), sequence (P04150 whole entry, looked up): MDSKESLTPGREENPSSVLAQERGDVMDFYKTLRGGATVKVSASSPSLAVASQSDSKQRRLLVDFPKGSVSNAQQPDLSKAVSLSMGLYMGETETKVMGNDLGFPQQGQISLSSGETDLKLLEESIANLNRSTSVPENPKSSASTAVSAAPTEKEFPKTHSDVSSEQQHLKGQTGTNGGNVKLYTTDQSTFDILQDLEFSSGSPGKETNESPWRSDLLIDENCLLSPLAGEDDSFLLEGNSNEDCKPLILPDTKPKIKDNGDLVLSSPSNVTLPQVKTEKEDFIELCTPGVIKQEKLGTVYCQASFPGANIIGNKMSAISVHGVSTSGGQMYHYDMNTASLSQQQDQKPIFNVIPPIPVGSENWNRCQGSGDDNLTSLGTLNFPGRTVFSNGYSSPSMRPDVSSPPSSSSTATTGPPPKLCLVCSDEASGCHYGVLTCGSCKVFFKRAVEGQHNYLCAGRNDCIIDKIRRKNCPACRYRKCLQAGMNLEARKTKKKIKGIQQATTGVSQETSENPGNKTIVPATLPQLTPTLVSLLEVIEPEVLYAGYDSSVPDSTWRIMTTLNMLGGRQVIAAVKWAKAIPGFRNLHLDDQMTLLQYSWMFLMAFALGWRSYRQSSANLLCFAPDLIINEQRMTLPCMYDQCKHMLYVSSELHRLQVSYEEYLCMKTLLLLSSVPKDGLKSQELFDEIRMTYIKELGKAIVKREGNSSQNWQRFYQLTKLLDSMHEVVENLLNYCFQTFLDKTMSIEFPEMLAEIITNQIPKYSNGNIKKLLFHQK
Outline: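 qHTS in GR-bla HeLa cells: 4 h settling at 37 C/5% CO2, 18 h compound incubation at 37 C, 2 h LiveBLAzer B/G FRET substrate at room temperature, fluorescence intensity measured.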

[18] = target: Glucocorticoid receptor (Homo sapiens) (UniProt P04150); assay: qHTS assay to identify small molecule antagonists of the glucocorticoid receptor (GR) signaling pathway (AID 720692; active means well fitted inhibition curve with a large enough effect in the signal ratio in the repeat runs, not every such curve was filed as active; the % refers to the signal ratio)
Outline: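 Inhibition of glucocorticoid signalling is measured in HeLa cells with a GRE-controlled beta-lactamase reporter; cells are co-treated with compound and 5 nM dexamethasone (final) for 18 h before FRET substrate readout.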

[19] = qHTS assay to test for compound auto fluorescence at 460 nm (blue) in HEK293 cell free culture (AID 720681)
Outline: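 Compounds were added to cell-free DMEM with 10% FBS and fluorescence read directly. The blue channel used 405 nm excitation and 460 nm emission, with triamterene as the reference fluorophore.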

Measured: Potency

CCOc1ccc(C(C)(C)COCc2cccc(Oc3ccccc3)c2)cc1
not listed: [19]
inactive: all other assays above

CC(=O)CCC(C)=O
not listed: [9]
inactive: all other assays above

O=C(O)C(F)(F)C(F)(F)C(F)(F)C(F)(F)C(F)(F)C(F)(F)C(F)(F)C(F)(F)C(F)(F)C(F)(F)F
not listed: [8] | [17] | [18]
inactive: all other assays above

CCCN(CC1CC1)c1c([N+](=O)[O-])cc(C(F)(F)F)cc1[N+](=O)[O-]
not listed: [11]
inactive: all other assays above

CC(C)(CCl)C(=O)Cl
not listed: [9]
inactive: all other assays above

c1ccc(C2CC2)c(OCC2=NCCN2)c1
not listed: [9]
inactive: all other assays above

Cc1ccc(N)cc1C
not listed: [9] | [16] | [17] | [18] | [19]
inactive: all other assays above

N#Cc1ccc(Cl)cc1
inactive: all assays above
